Laboratory results as given in PubChem BioAssay (NCI).
About 83,000 compounds went through this panel and 20% of them were active in at least one assay; those are over-represented in the sample as a whole.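 Results are percent growth after 48 hours of single-concentration exposure. 100 means growth as in untreated cells, lower positive values show inhibition; negative values down to -100 show cell death.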 Values without a mark were called inactive. The source made the active and inactive calls. How the source made its calls: active means growth percent below 10; inactive means the rest.

Legend:
Experiment in all cases: NCI-60 one-dose screen, 48 h (100 = growth as untreated, 0 = no growth, -100 = all killed)
Conditions in all cases: 10 µM unless noted
[1] = system: NCI-H23 lung
[2] = system: NCI-H226 lung
[3] = system: NCI-H322M lung
[4] = system: HOP-62 NSCLC
[5] = system: NCI-H460 lung
[6] = system: HOP-92 NSCLC
[7] = system: NCI-H522 lung
[8] = system: A549/ATCC NSCLC
[9] = system: 786-0 renal
[10] = system: COLO 205 colon
[11] = system: DU-145 prostate
[12] = system: K-562 leukemia
[13] = system: MALME-3M melanoma
[14] = system: MDA-MB-231 breast
[15] = system: RXF 393 renal
[16] = system: SF-268 CNS
[17] = system: SF-295 CNS
[18] = system: SF-539 CNS
[19] = system: UACC-257 melanoma
[20] = system: M14 melanoma

SMILES | growth [1] | growth [2] | growth [3] | growth [4] | growth [5] | growth [6] | growth [7] | growth [8] | growth [9] | growth [10] | growth [11] | growth [12] | growth [13] | growth [14] | growth [15] | growth [16] | growth [17] | growth [18] | growth [19] | growth [20]
COc1ccc(S(=O)(=O)Nc2c(/C=C\c3cc(OC)c(OC)c(OC)c3)ccc(OC)c2O)cc1OC | 33.2% | 29% | 44.3% | 71.5% | 5.24% (active) | 30.5% | -9.02% (active) | 20.9% | 14% | -39.3% (active) | -10.2% (active) | 17.2% | 69.2% | 1.41% (active) | 24.6% | 23.7% | 12% | -14.6% (active) | 58.5% | 9.05% (active)
CCCCCCCCCCCCCC[P+](CCCCCC)(CCCCCC)CCCCCC | -39.3% (active) | -1.45% (active) | -11.9% (active) | -2.18% (active) | -59.4% (active) | -67.1% (active) | -71.4% (active) | -35% (active) | -65.8% (active) | -65.4% (active) | -100% (active) | 39% | -83.9% (active) | -38.3% (active) | -97.7% (active) | -4.6% (active) | -68.4% (active) | 5.67% (active) | -34.6% (active) | -36.5% (active)
COc1ccc(/C=C\c2cc(OC)c(OC)c(OC)c2)c(NS(=O)(=O)c2ccc(C)cc2)c1O | 23.2% | 33.9% | 43.6% | 80.7% | 6.42% (active) | 44.4% | -17.3% (active) | 26.6% | 18.8% | -15.5% (active) | -14.4% (active) | 17.6% | 92.2% | 14.8% | 32.5% | 19.4% | 16.9% | 1.5% (active) | 66.7% | 9.2% (active)
NC(=O)C(Br)c1ccccc1 (stereo not given) | 89.9% | 88.7% | 99.6% | 103% | 108% | 99.6% | 53.5% | 91.8% | 107% | 103% | 103% | 84.3% | 74.9% | 87.8% | 104% | 79.6% | 97% | 109% | 83.3% | 73.3%
COC1CC2c3ccccc3C1C(C)=[N+]2C (stereo not given) | 89.3% | 90.8% | 99.5% | 110% | 106% | 98.7% | 79.8% | 96% | 98.9% | 120% | 110% | 110% | 88.7% | 99.5% | 98% | 107% | 94.2% | 102% | 95.6% | 103%
Cc1ccc(N2COOC3(OOC2)C2CC4CC(C2)CC3C4)cc1 | 89.5% | 108% | 98.7% | 93.1% | 103% | 95.5% | 92.5% | 98.7% | 96.1% | 110% | 109% | 72.6% | 110% | 112% | 115% | 97.9% | 95.5% | 96.5% | 95.3% | 97.8%
Cc1cc(-c2nc3cc(F)ccc3[se]2)cc(F)c1N | 59.5% | 34.9% | 83.8% | 71.2% | 23.1% | 79.2% | 83.1% | 66.9% | 103% | 52.4% | 98.4% | 95.8% | 84.9% | 63.5% | 120% | 101% | 99.7% | 94.7% | 98.5% | 90.3%
CN(C)C(=O)Oc1ccc(Br)cc1 | 102% | 101% | 86.1% | 93% | 104% | 107% | 95.6% | 100% | 98.6% | 102% | 107% | 96.5% | 98% | 105% | 107% | 110% | 91.3% | 108% | 95% | 104%
OCCCCCNC1CCCCC1 | 97.3% | 98.9% | 99% | 111% | 109% | 96.1% | 67.8% | 107% | 99.5% | 112% | 115% | 94% | 97.3% | 114% | 104% | 113% | 110% | 98% | 99.5% | 101%
N#Cc1c(Br)n(C2OC(CO)C(O)C2O)c2ncnc(N)c12 (stereo not given) | 74.4% | 135% | 81% | 101% | 34% | 52.7% | 60.5% | 13.4% | 89.1% | 18.2% | 17.8% | 20.8% | 108% | 97.1% | 13.8% | 55% | 87.5% | 102% | 80.3% | 60%
C[C@@H]1CCC2[C@@H](C)[C@H](OC(=O)CCC(=O)NCCNC(=O)Cc3cc(=O)oc4cc(N(C)C)ccc34)O[C@@H]3O[C@]4(C)CC[C@@H]1C23OO4 (stereo not given in full) | 21.5% | 65.3% | 79.2% | 82.8% | 39.4% | 29.3% | -4.8% (active) | 51.4% | 36.7% | 47.6% | 94% | 13.6% | 49.6% | 77% | 61.7% | 56.7% | 41.8% | 55.4% | 59.1% | 38.4%
CCCCCCC(=O)NC1=C(N2CC2)C(=O)C(NC(=O)CCCCCC)=C(N2CC2)C1=O | 33.6% | 75% | 79.5% | 47.2% | 24% | 65.3% | 39.2% | 42.3% | 33.6% | 3.58% (active) | 15.6% | 70.7% | 7.93% (active) | 24.8% | 25.7% | 52.9% | 29.7% | 61.7% | 34.2% | 20.5%
COC(=O)[C@@H](C)C[C@H](Cc1ccccc1)NC(=O)c1csc([C@@H](C[C@H](C(C)C)N(C)C(=O)[C@@H](NC(=O)[C@H]2CCCCN2C)C2CCCCC2)OC(C)=O)n1 | 16.1% | 20.5% | 34.1% | -19.8% (active) | 1.05% (active) | -13.2% (active) | -32.1% (active) | 11.4% | 3.22% (active) | -75.7% (active) | 6.23% (active) | -0.636% (active) | 56.9% | -3.53% (active) | 65.5% | 8.92% (active) | -3.03% (active) | -22.3% (active) | 48% | -35.1% (active)
CC12CCC3C(CCC4Cc5[nH]c6ccccc6c5CC43C)C1CCC2O (stereo not given) | 49.3% | 41.3% | 43% | 62.8% | 5.72% (active) | 63.4% | 26.4% | 41.5% | 33.5% | 45% | -21.2% (active) | 5.1% (active) | 48.3% | 37.1% | -13.8% (active) | 47.5% | -10.7% (active) | 9.54% (active) | 74.1% | 20.6%
COC(=O)[C@@H](C[C@H](Cc1ccccc1)NC(=O)c1csc([C@@H](C[C@H](C(C)C)N(C)C(=O)[C@@H](NC(=O)[C@H]2CCCCN2C)C(C)C)OC(C)=O)n1)NC(=O)OCc1ccccc1 | 35.1% [9.5 µM] | -36.8% [9.5 µM] (active) | 43.1% [9.5 µM] | 12.1% [9.5 µM] | 5.31% [9.5 µM] (active) | 25.7% [9.5 µM] | -45.5% [9.5 µM] (active) | 14.1% [9.5 µM] | 15.8% [9.5 µM] | -65.4% [9.5 µM] (active) | -3.78% [9.5 µM] (active) | 2.99% [9.5 µM] (active) | -42.5% [9.5 µM] (active) | 18.6% [9.5 µM] | 39.8% [9.5 µM] | 15.2% [9.5 µM] | 3.92% [9.5 µM] (active) | -19.1% [9.5 µM] (active) | 6.49% [9.5 µM] (active) | -41.7% [9.5 µM] (active)
